Bioassay records (PubChem)
ELG1 genotoxic: inducers of genotoxicity in HEK293T ELG1-luciferase cells | HEK293T ELG1-luciferase reporter, luminescence, 16 h | Potency, µM (highest dose often 46 µM), for inactives: top-dose activity change, positive = activation, actives largely listed as activators | 330,000 tested, 1.3% active | AID 504466; further: % of control where 0% means no effect; nearly all actives have a fitted effect of over 60% in size
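After overnight (16 hr) compound treatment at 37 °C, ELG1-luciferase HEK293T cells were lysed with ONE-Glo; luminescence quantified 30 min later at room temperature.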
Rab9 prom act: Rab9 promoter activation | Huh7 Rab9 promoter-luciferase reporter, luminescence, 24 h | Potency, µM (doses to about 9.22 µM), inactives show at the top dose activation, negative = inhibition, most hits filed as activators | 320,000 tested, 2.8% active; further: % of control where 0% means no effect; nearly all actives have a fitted effect of over 60% in size
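Luminescence from Amplite-detected luciferase (10 minutes, ambient) reports Rab9 promoter activation. Before that, stable Rab9-luciferase Huh7 cells (1500/well, reduced-serum OP-MEM I plus 10% FBS) were exposed to compound for 24 hours at 37C.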
SMN2 splice up: increases expression of the SMN2 splice variant; HEK293 SMN2-luciferase splicing reporter, luminescence, 30-36 h; Potency, µM (titrated, usually from 46.1 µM), for the others: at the top dose activity change, positive = activation, hits mostly activators; 210,000 tested, 2.8% active; AID 1458; further: % of control where 0% means no effect; nearly all actives have a fitted effect of over 55% in size
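HEK293 cells carry an SMN2 […]–luciferase reporter in which exon 7 inclusion puts luciferase in frame. Cells were plated 10-12 h before compound addition, then incubated 30-36 h at 37C. ONE-Glo luminescence was read; sodium butyrate at 4.5 mM final served as control.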
NPC1 prom act: activators of NPC1 promoter | Huh7 NPC1 promoter luciferase reporter, 24 h | Potency, µM (doses to about 9.22 µM), for the others: at the highest dose activation, hits mostly activators | 320,000 tested, 2.4% active; further: % of control where 0% means no effect; nearly all actives have a fitted effect of over 60% in size
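Stably transfected Huh7 (NPC1 promoter→luciferase), 1500 cells/well in Opti-MEM + 10% FBS, 2 h settle, then compound 24 h at 37 °C. Luminescence after 10 min with Amplite reagent.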
FLuc counter: firefly luciferase modulation, counter-screen for miR-21 project; purified FLuc, Km substrates, luminescence inhibition; P08659; 360,000 tested, 6.9% active; AID 588342; Potency, µM (titrated, usually from 57.5 µM), for the others: top-dose activity change, negative = inhibition, actives largely listed as inhibitors;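 further: plate controls were vehicle for no effect and reference inhibitor for full effect; nearly all actives have a fitted effect of over 55% in size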
Target sequence (P08659 whole entry, looked up): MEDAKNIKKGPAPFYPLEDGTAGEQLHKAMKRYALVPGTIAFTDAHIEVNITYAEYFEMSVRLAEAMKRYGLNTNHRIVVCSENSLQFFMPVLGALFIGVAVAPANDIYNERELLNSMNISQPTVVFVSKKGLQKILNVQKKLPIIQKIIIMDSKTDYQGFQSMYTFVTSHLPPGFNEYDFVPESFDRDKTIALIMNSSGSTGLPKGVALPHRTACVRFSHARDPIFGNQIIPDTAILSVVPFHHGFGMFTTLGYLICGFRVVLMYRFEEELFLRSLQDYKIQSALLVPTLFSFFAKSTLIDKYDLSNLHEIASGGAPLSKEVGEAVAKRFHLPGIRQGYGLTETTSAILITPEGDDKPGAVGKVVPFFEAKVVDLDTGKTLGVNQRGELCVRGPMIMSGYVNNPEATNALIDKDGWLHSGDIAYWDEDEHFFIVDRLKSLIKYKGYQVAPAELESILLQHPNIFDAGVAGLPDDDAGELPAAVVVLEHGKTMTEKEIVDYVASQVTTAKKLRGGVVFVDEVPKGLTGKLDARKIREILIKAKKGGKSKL
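Biochemical qHTS of compounds, final roughly 60 µM downward over six points, against 10 nM purified firefly luciferase using Km concentrations of substrates (10 uM D-luciferin, 10 uM ATP) in Tris acetate pH 7.5 buffer; luminescence output.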
ELG1 DNA repair: inhibitors of ELG1-dependent DNA repair in HEK293T cells. 330,000 tested, 2.3% active. HEK293T ELG1-luciferase reporter, luminescence, 16 h; DNA damage induced by 5-fluorouridine. Potency, µM (highest dose often 46.1 µM), for the others: at the highest dose activity change, negative = inhibition, most hits filed as inhibitors; further: on the % scale 0 is the no-effect control and ±100 the full control effect; nearly all actives have a fitted effect of over 55% in size
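Reporter activity after DNA damage by 5-fluorouridine is monitored. Compound-treated cells incubate 16 hr at 37 °C, then ONE-Glo is added for 30 min before luminescence reading.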
* = called active by the depositor; ? = inconclusive; · = no result given; [ ] = dose if it differs, or a comment. Rows were chosen to be rich in hits. Some 9.2% of all compounds tested hit in one or more screens of this group. The call rests on the fitted dose curve; in most records, active means well fitted curve in the direction sought with a large enough effect; inconclusive means small, poorly fitted or top-dose-only effect, or another doubt; inactive means no such curve, though single readings can be large; an effect the other way counts as inactive or inconclusive. Potency means the concentration at half of the fitted maximal effect.

SMILES	ELG1 genotoxic	Rab9 prom act	SMN2 splice up	NPC1 prom act	FLuc counter	ELG1 DNA repair
CC(C)[C@H](NC(=O)c1ccccc1)C(=O)OCC(=O)NCc1ccc(F)cc1	-2%	2%	10%	-4%	-1%	0%
O=C(O)CCCCCN1C(=O)/C(=C\c2ccc(-c3ccc(Cl)cc3)o2)SC1=S	4%	-4%	·	-3%	?	17%
O=C1N[C@H](Cc2ccccc2)COC(=O)[C@@H](Cc2ccc(F)cc2)C/C=C\C[C@H]1CC(=O)N(CCO)Cc1ccccc1	-3%	·	·	·	·	?
C/C(=N\Nc1ccc(F)cc1F)c1ccc(F)cc1	6%	2%	3%	-3%	?	4%
COc1ccc(C(=O)COC(=O)c2nn(C)cc2Cl)cc1	?	22%	·	24%	17µM*	?
Cc1ccc(C(=O)O/N=C(\N)c2ccc(C(F)(F)F)cn2)cc1	15%	-5%	·	2%	2.1µM*	?
CCN1CCN(c2ccc(NC(=O)c3ccccc3F)cc2Cl)CC1	?	?	10µM*	?	?	?
c1ccc2c(c1)Cc1cc3ccccc3nc1-2	3.7µM*	0.4µM*	4µM*	1.3µM*	0.95µM*	?
O=C1c2ccccc2C(=O)N1OCc1ccccc1	-3%	-5%	-4%	4%	?	2%
Cc1ccc(-c2cc(C(F)F)n3ncc(C(=O)N4CCN(c5ccccn5)CC4)c3n2)cc1	-30%	-6%	-6%	-10%	1%	3.7µM*
Cc1cc(C)c2nc(NC(=O)c3cc(C)on3)sc2c1	15%	-1%	-9%	-5%	?	?
O=C(c1ccccc1)c1cc2ccccc2o1	?	?	-6%	?	15µM*	?
Cc1ccc(N2C(=O)c3ccc(N)cc3C2=O)cc1	3.7µM*	4µM*	·	3.5µM*	7.6µM*	?
COC(=O)c1sccc1NC(=O)Nc1ccccc1F	4%	-1%	·	1%	13µM*	22%
CCOC(=O)CC(=O)CSc1nc2c(c(C)c1C#N)CCC2	1%	6%	-6%	23%	11µM*	15%
O=c1[nH]c(Cc2ccccc2)nc2c1oc1ccccc12	2%	14%	3%	1%	-6%	1%
CSc1ccc(/C=C/c2cc(=O)c3ccccc3[nH]2)cc1	13%	?	17%	15%	?	?
COCCn1cnnc1SCC(=O)Nc1ccc(N2CCCCC2)cc1	3%	-1%	·	0%	19µM*	?
C#CCNC(=O)C1=C[C@H](c2ccc(C(F)(F)F)cc2)[C@@H](CCCO)[C@H](OCC)O1	-3%	-3%	·	-1%	-1%	-22%
O=C(Cc1ccccc1)Nc1ccc(-c2nnc(-c3ccco3)o2)cc1	2%	8%	1%	0%	3%	15%
COc1ccc(-c2cc3c(=O)n(CC(=O)NCCCN4CCC(Cc5ccccc5)CC4)ncn3n2)cc1	?	?	·	?	4.8µM*	?
CC(=O)c1ccc(NC(=O)Nc2cccc(Cl)c2)cc1	?	1.3µM*	11µM*	1.4µM*	17µM*	?
Cc1csc2nc(COc3ccc(NC(=O)C(C)C)cc3)cc(=O)n12	·	·	2%	·	0%	·
CCOC(=O)c1c(-c2ccccc2)oc2ccc(N(C(C)=O)S(=O)(=O)c3ccc(CC)cc3)cc12	·	·	-14%	·	5%	·
COc1ccc(NC(=O)CSc2nnc(NC(=O)c3ccco3)s2)cc1	17%	16%	?	14%	15µM*	?
SMILES	ELG1 genotoxic	Rab9 prom act	SMN2 splice up	NPC1 prom act	FLuc counter	ELG1 DNA repair
Cc1ccc(NC(=O)C2CCCN(c3ncnc4onc(C)c34)C2)cc1Cl (stereo not drawn)	·	·	·	·	1%	·
CC1(C)NC(=O)N(CCOCCOc2ccc3ccccc3c2Br)C1=O	?	9%[1.84 µM]	7%	19%	?	?
COc1ccccc1N1CCN(C(=O)c2sc3nc(-c4ccc(F)cc4)cn3c2C)CC1	-46%	-19%	-78%	-5%	2%	18µM*
CCOC(=O)c1sc2nccc(OC)c2c1N=CNOC	1%	1%	3%	3%	3%	-5%
CCC(=O)Nc1nnc(-c2ccc(OC)cc2)o1	7%	1%	15%	13%	24µM*	?
CCOc1ccc2nc(N(Cc3cccnc3)C(=O)c3ccco3)sc2c1	·	·	·	·	17µM*	·
COc1ccc(-c2cc(C(=O)Nc3ccccc3N3CCOCC3)c3ccccc3n2)cc1OC	-18%	2%	-58%	-7%	?	12µM*
CCOC(=O)c1ccc(NC(=O)Oc2cc(C)c(Cl)cc2C(C)C)cc1	5%	4.5µM*	·	2%	-9%	10%
Cc1sc2ncnc(N3CCN(S(=O)(=O)c4ccc(F)cc4)CC3)c2c1C	-31%	-3%	·	-2%	-1%	?
Cc1ccc(C(=O)Oc2ccc(C(=O)COC(=O)c3cnccn3)cc2)cc1	6%	0%	2%	-4%	3%	2%
COc1ccc(C(=O)Nc2ccc(C)cn2)c(OC)c1	0.092µM*	0.35µM*	·	?	0.19µM*	?
COc1cccc(-n2c(CN3CCN(c4ccccc4)CC3)nc3ccc([N+](=O)[O-])cc3c2=O)c1	1%	-2%	-4%	0%	-1%	18µM*
Cc1ccccc1Oc1cc(-n2ncc(Cl)c(Cl)c2=O)ncn1	-8%	-46%	-83%	-33%	-5%	5.8µM*
COc1ccc(Cc2nc3ccc(C(=O)NCc4cc(C)no4)cc3o2)cc1	16µM*	3.5µM*	·	4µM*	13µM*	?
O=C(N/N=C/c1ccc(Br)s1)c1cccnc1	-1%	0%	-2%	-1%	-17%	6%
CCOC(=O)c1cnc(NCc2ccccc2)nc1C	15µM*	?	10%	25%	?	?
O=C(NCCN1CCOCC1)C1CCN(S(=O)(=O)N2CCCC2)CC1	0%	1%	20%	-9%	-1%	10%
CC(=O)Nc1ccc(NC(=O)c2oc3ccc4c(c3c2C)C(=O)CC(C)(C)O4)cc1	·	·	·	·	8.5µM*	·
COc1ccc(CCNC(=O)C(=O)NCC2OCCN2S(=O)(=O)c2ccc3c(c2)OCCO3)cc1 (stereo not drawn)	-3%	3%	·	5%	-4%	?
COCCN(CCOC)Cc1c(O)ccc2c1O/C(=C\c1ccco1)C2=O	-2%	-2%	·	-1%	-5%	-3%
CC(C)CN1CN(Cc2ccccc2)CNC1=S	-1%	-9%	0%	-4%	3%	11%
O=C(Nc1cccc(C(F)(F)F)c1)c1c(O)c2ccccc2[nH]c1=O	-1%	7%	·	0%	-10%	-10%
